In PubChem BioAssay one finds composite z-score and z-score data, which are given here for 19 compounds.

Active and inactive are the calls of the source. Unless noted, the rule behind the calls is not given here.

The test system of test [1] is Wnt5a (protein binding on small-molecule microarray). The experiment in a line: small molecules binding Wnt5a protein – biophysical, small-molecule microarray, 635/667 nm fluorescence, primary screen (AID 1142).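 Note: fluorescence read at 667 nm with signal to noise per printed feature.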 Particulars: 635 nm fluorescence, higher = more signal.
Test [2] is described as follows: ATP-based viability of Huh7 replicon cells – cell-based, CellTiter-Glo luminescence, basal, 48 h, cytotoxicity control for HCV replication inhibitor project, primary screen (AID 1143).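 Note: Huh7 hepatoma cells carrying a hepatitis C replication reporter with no stimulus; test concentration not given here.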 Particulars: higher = more signal, called active from +8 up or from −8 down. (In general: Replicon systems follow genome replication, usually without infectious particles.)
Test [3] in a line: Pseudomonas biofilm growth suppression – PAO1 strain, BacTiter-Glo luminescence, LB-PBS, primary screen (AID 1144). Particulars: P. aeruginosa PAO1 biofilm, 12 h, higher = more signal.
Test [4] is described as follows: basal CRE-LacZ reporter activity in PC12 – cell-based, unstimulated, primary screen (AID 1145). Particulars: no forskolin, luminescence, 4.5 h, higher = more signal, called active from +8 up or from −8 down.
Test [5] in a line: forskolin-driven CRE-LacZ activity in PC12 – cell-based, CRE-LacZ reporter, forskolin-stimulated, primary screen (AID 1146).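 Note: PC12 cells with 6xCRE LacZ reporter stimulated by forskolin 10 µM; beta-galactosidase reporter signal reflecting CREB driven transcription.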 Particulars: luminescence, 4.5 h, higher = more signal, called active from +8 up or from −8 down.
Test [6] has as its target Streptavidin (Streptomyces avidinii) (UniProt P22629). Briefly: compounds binding control protein streptavidin – biophysical, small-molecule microarray, 635/667 nm fluorescence, artefact control for SMM compound annotation, primary screen (AID 1147).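 Note: signal reflects streptavidin binding to arrayed compounds as a control protein.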 Particulars: higher = more signal.
A short description of test [7]: probe aInhba binding on compound microarray – biochemical, small-molecule microarray, 635/667 nm fluorescence, primary screen (AID 1148).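 Note: score merges 667nm spot fluorescence with signal-to-noise for antibody binding to printed compounds.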 Particulars: higher = more signal.
Test [8] deals with Torsin-1A (Homo sapiens) (UniProt O14656). Briefly: TOR1A wild-type binding on microarray – cell lysate, small-molecule microarray, lysate, 635/667 nm, primary screen (AID 1149). Particulars: COS7 hTOR1A-WT lysate, 635 nm fluorescence, higher = more signal.
Test [9] shares this target. The experiment in a line: torsin A mutant lysate binding on microarrays – cell lysate, small-molecule microarray, COS7 lysate, 635/667 nm fluorescence, primary screen (AID 1150).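 Note: score pools 667 nm emission and signal to noise measuring lysate protein binding.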 Particulars: COS7 hTOR1A mutant lysate, 635 nm fluorescence, higher = more signal.
The subject of test [10] is Sonic hedgehog protein (Shh). Briefly: Sonic hedgehog microarray binding compounds – biochemical, small-molecule microarray, 635/667 nm fluorescence, primary screen (AID 1151).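 Note: Shh protein binding to compounds spotted on small-molecule microarray slides; score combines spot fluorescence intensity with signal-to-noise across triplicate slides.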 Particulars: 635 nm fluorescence, higher = more signal.

Sequence of Torsin-1A (Homo sapiens) (O14656 whole entry, looked up): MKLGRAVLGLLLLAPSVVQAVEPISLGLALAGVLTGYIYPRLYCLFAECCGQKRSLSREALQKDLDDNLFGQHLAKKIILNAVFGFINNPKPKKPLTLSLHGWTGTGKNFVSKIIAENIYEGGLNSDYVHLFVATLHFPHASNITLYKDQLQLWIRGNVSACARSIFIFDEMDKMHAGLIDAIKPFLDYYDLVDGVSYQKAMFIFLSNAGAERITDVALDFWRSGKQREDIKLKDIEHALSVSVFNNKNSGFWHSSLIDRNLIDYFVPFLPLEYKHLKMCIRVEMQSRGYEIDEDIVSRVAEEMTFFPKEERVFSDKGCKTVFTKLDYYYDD
Sequence of Streptavidin (Streptomyces avidinii) (P22629 whole entry, looked up): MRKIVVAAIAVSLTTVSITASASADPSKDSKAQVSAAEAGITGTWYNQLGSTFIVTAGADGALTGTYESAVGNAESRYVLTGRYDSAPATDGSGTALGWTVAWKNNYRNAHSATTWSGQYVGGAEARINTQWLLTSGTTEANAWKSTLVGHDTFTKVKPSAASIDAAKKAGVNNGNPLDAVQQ

Consider `COCCOC(=O)N1C(=O)[C@@]2(c3cc(C#CC4=CCCCC4)ccc31)[C@H](C(=O)Nc1nc3ccccc3s1)[C@H]1C(=O)O[C@H](c3ccccc3)[C@H](c3ccccc3)N1[C@@H]2c1ccc(OCCO)cc1`, for which the composite z-score in [1] was 0.575; in test [6], 0.986; in test [7], -0.0221; with Torsin-1A (Homo sapiens) [8], 0.256; with Torsin-1A (Homo sapiens) [9] it was 0.254; in [10], 1.5. Also, the z-score in [2] is -1.49 (inactive); in [3] it was -1.07 (inactive); in test [4], -0.258 (inactive); in test [5], -0.47 (inactive).
With `COCCn1c(C(=O)N2CCCC2)cc2c1C[C@H]1CN(C(=O)c3ccccc3)[C@@](Cc3ccc(F)cc3)(C(=O)OC)[C@@H]21`, the composite z-score in test [1] is 0.45; in test [6], 1.8; in test [7], -0.0931; in the test with Torsin-1A (Homo sapiens) [8] it was 1.42; with Torsin-1A (Homo sapiens) [9], 2.2; in test [10] it was -0.554. Further, the z-score was -1.37 (inactive) in test [2], -0.727 (inactive) in [3], -0.568 (inactive) in [4] and -0.442 (inactive) in [5].
Consider `CC(C)(C)C(=O)N[C@@H](c1ccc(Cl)cc1)[C@]1(C)C[C@H]1C1CCCCC1`, for which the composite z-score is 0.182 in [1]; 2.44 in test [6]; 0.634 in test [7]; 0.895 in the test with Torsin-1A (Homo sapiens) [8]; 1.18 with Torsin-1A (Homo sapiens) [9]; -0.546 in test [10]. In addition, the z-score was -2.95 (inactive) in test [2], -0.153 (inactive) in [3], 0.197 (inactive) in test [4] and 0.456 (inactive) in test [5].
Regarding `CC(C)c1ccc(NN2C(C(O)c3cc(C(F)(F)F)cc(C(F)(F)F)c3)C=CC3C(=O)N(c4ccccc4)C(=O)C32)cc1` (stereo not given), the composite z-score in test [1] was -0.0702; in test [6], 0.759; in test [7], 0.0001; with Torsin-1A (Homo sapiens) [8] it was -0.283; with Torsin-1A (Homo sapiens) [9], 0.843; in test [10], -0.254. Further, the z-score in test [2] is -2.86 (inactive); in [3], -1.4 (inactive); in test [4] it was -0.322 (inactive); in test [5], 0.849 (inactive).
As to `[N-]=[N+]=Nc1ccccc1C[C@@]1(C(=O)NCCN2CCOCC2)N=C(c2ccc(OCCCO)cc2)O[C@@H]1c1ccccc1`, the composite z-score is 0.785 in test [1]; 0.302 in [6]; 0.258 in [7]; 0.304 in the test with Torsin-1A (Homo sapiens) [8]; 0.617 with Torsin-1A (Homo sapiens) [9]; 0.721 in test [10]. The z-score in test [2] is -3.8 (inactive); in [3] it was -0.49 (inactive); in test [4], -0.435 (inactive); in test [5], -1.61 (inactive).
In the case of `O=C1C2C=CC(C(O)C(c3ccccc3)c3ccccc3)N(n3cnnc3)C2C(=O)N1Cc1ccccc1` (stereo not given), the composite z-score was 0.159 in test [1]; 1.12 in [6]; 0.057 in test [7]; 0.0613 with Torsin-1A (Homo sapiens) [8]; 0.142 with Torsin-1A (Homo sapiens) [9]; -0.0479 in [10]. Further, the z-score is -0.0706 (inactive) in test [2], 0.738 (inactive) in test [3], 0.182 (inactive) in test [4] and 0.202 (inactive) in test [5].
As for `COCCOC(=O)N1C(=O)[C@@]2(c3cc(C#CCCO)ccc31)[C@H](C(=O)N1CCN(c3ncccn3)CC1)[C@H]1C(=O)O[C@H](c3ccccc3)[C@H](c3ccccc3)N1[C@@H]2c1ccccc1OCCO`, the composite z-score in test [1] was 0.0536; in test [6], 1.08; in test [7] it was -0.0983; in the test with Torsin-1A (Homo sapiens) [8], 0.259; with Torsin-1A (Homo sapiens) [9], 0.829; in test [10], 0.842. Further, the z-score in test [2] is -2.42 (inactive); in test [3], -0.173 (inactive); in [4] it was -0.698 (inactive); in test [5], -0.228 (inactive).
Turning to `C=C/C=C/[C@H]1C(=C)CN([C@@H](Cc2ccccc2)C(=O)OC)[C@@H]1[C@H](O)Cc1ccccc1`, the composite z-score in test [1] was -0.224; in test [6], -0.663; in test [7] it was -0.0736; with Torsin-1A (Homo sapiens) [8], -1.74; with Torsin-1A (Homo sapiens) [9], -1.4; in [10], 0.122. Also, the z-score in test [2] is -0.123 (inactive); in [3], 0.0605 (inactive); in test [4] it was 5.75 (inactive); in test [5] it was 0.794 (inactive).
With `CC1CC/C=C\[C@H]2OC34C=CCN(Cn5nnc6ccccc65)C(=O)[C@H]3N(C(CO)C(C)C)C(=O)[C@@H]4C2C(=O)O1` (stereo not given in full), the composite z-score is -0.347 in [1]; -0.24 in test [6]; -0.159 in test [7]; -1.45 with Torsin-1A (Homo sapiens) [8]; -1.12 with Torsin-1A (Homo sapiens) [9]; 0.627 in [10]. Further, the z-score in test [2] is 0.154 (inactive); in test [3] it was -0.246 (inactive); in [4] it was -1.03 (inactive); in test [5], -1.05 (inactive).
For the compound `O=C1NC(=O)C2C1C=CC(C(O)c1cccc3ccccc13)N2Nc1ccccn1` (stereo not given), the composite z-score in test [1] is 0.0051; in [6], 0.278; in [7] it was 0.185; with Torsin-1A (Homo sapiens) [8], 0.16; with Torsin-1A (Homo sapiens) [9], 0.231; in test [10] it was -0.516. Besides, the z-score is 0.697 (inactive) in [2], -0.484 (inactive) in [3], -0.522 (inactive) in [4] and -0.285 (inactive) in [5].
Consider `CN1C2C=C(CCCO)C(C3C(=O)N(C(N)=O)C(=O)C32)C1c1ccc(CN2CCCC2)cc1` (stereo not given), for which the composite z-score in [1] was 0.269; in test [6], -0.411; in [7] it was -0.299; with Torsin-1A (Homo sapiens) [8], -0.14; with Torsin-1A (Homo sapiens) [9], -0.266; in test [10] it was -0.138. In addition, the z-score in test [2] was 1.23 (inactive); in [3] it was -0.938 (inactive); in test [4], -0.83 (inactive); in test [5], 1.31 (inactive).
Take `CN(C)CCCNC(=O)[C@@]1(c2ccc([N+](=O)[O-])cc2)CC(=O)N(C2CCCCC2)[C@@H]1c1ccc(CO)cc1I`: the composite z-score in [1] was -0.107; in test [6] it was 0.71; in [7], -0.016; in the test with Torsin-1A (Homo sapiens) [8], 0.343; with Torsin-1A (Homo sapiens) [9], 0.306; in [10], 0.279. For the same compound, the z-score in test [2] is -5.87 (inactive); in test [3] it was 0.262 (inactive); in test [4], 0.378 (inactive); in test [5], 0.519 (inactive).
As for `C[C@@H]1ON(c2cccc(C(=O)OC(C)(C)C)c2)[C@H](c2ccc(Br)cc2)[C@H]1C(=O)N1C(=O)OC[C@H]1Cc1ccccc1`, the composite z-score in [1] came out at 0.458; in test [6] it was 0.852; in test [7], 0.134; with Torsin-1A (Homo sapiens) [8] it was 0.18; with Torsin-1A (Homo sapiens) [9], 0.389; in [10], 0.937. The z-score is -0.242 (inactive) in test [2], 0.938 (inactive) in test [3], 1.49 (inactive) in [4] and -0.278 (inactive) in [5].
For `CCCC[C@H]1OB(O)C[C@H]2C1=C(COc1ccccc1)C[C@H]1C(=O)N(C)C(=O)[C@H]12`, the composite z-score was 0.195 in test [1]; -0.385 in test [6]; -0.0933 in test [7]; -0.212 with Torsin-1A (Homo sapiens) [8]; 0.138 in the test with Torsin-1A (Homo sapiens) [9]; 0.853 in [10]. In addition, the z-score in [2] was -0.348 (inactive); in [3], 1.04 (inactive); in [4], 1.77 (inactive); in test [5], 0.899 (inactive).
`CS(=O)(=O)CCOC(=O)C1=CC(CCCO)=CC(c2ccc(CN3CCCC3)cc2)N(Cc2cc3c(cc2Br)OCO3)C=C1C(=O)OCCS(C)(=O)=O` (stereo not given): the composite z-score was 0.592 in [1]; 1.5 in test [6]; 0.229 in test [7]; 2.09 with Torsin-1A (Homo sapiens) [8]; 2.13 with Torsin-1A (Homo sapiens) [9]; 0.404 in [10]. The z-score is -0.277 (inactive) in test [2], 0.814 (inactive) in test [3], 4.06 (inactive) in test [4] and -1.45 (inactive) in test [5].
As to `CC(C)OC(=O)C=C1C[C@@H](c2ccccc2C(F)(F)F)O[C@@H](c2ccccc2C(F)(F)F)O1`, the composite z-score in test [1] is 0.0503; in test [6] it was 0.215; in test [7], -0.176; with Torsin-1A (Homo sapiens) [8], 0.217; in the test with Torsin-1A (Homo sapiens) [9] it was 0.202; in [10], 0.245. The z-score in test [2] is -4.32 (inactive); in [3] it was -0.0124 (inactive); in test [4], 0.0798 (inactive); in [5] it was 1.22 (inactive).
With `C=CCNC(=O)[C@@H]1[C@H]2C(=O)O[C@H](c3ccccc3)[C@H](c3ccccc3)N2[C@H](c2ccc(OCCO)cc2)[C@@]12C(=O)Nc1ccc(C#Cc3ccc(OC)cc3)cc12`, the composite z-score in [1] turned out to be 0.233; in test [6], 1.01; in [7], 0.0125; in the test with Torsin-1A (Homo sapiens) [8], 0.406; with Torsin-1A (Homo sapiens) [9] it was 0.602; in test [10] it was 1.64. The z-score in [2] was -4.16 (inactive); in test [3], -0.486 (inactive); in test [4] it was -0.195 (inactive); in test [5] it was 0.236 (inactive).
For the compound `CCN(CC)c1ccc(N2CC=CC34O[C@@H]5/C=C\CCC(C)OC(=O)C5[C@H]3C(=O)N(C(CO)C(C)C)[C@@H]4C2=O)cc1` (stereo not given in full), the composite z-score in test [1] was -0.443; in test [6] it was -0.826; in test [7], -0.108; in the test with Torsin-1A (Homo sapiens) [8], -0.918; in the test with Torsin-1A (Homo sapiens) [9], -1.32; in test [10], 0.661. For the same compound, the z-score in test [2] was -0.122 (inactive); in [3], 0.805 (inactive); in test [4] it was 0.337 (inactive); in test [5], 0.199 (inactive).
For `CC(C)c1ccc(NN2C(C(O)C(c3ccccc3)c3ccccc3)C=CC3C(=O)N(c4ccccc4)C(=O)C32)cc1` (stereo not given), the composite z-score in test [1] is 0.359; in test [6], 1.3; in test [7], 0.246; with Torsin-1A (Homo sapiens) [8] it was 0.792; in the test with Torsin-1A (Homo sapiens) [9], 0.936; in [10], -0.0266. Besides, the z-score in [2] is -0.29 (inactive); in test [3], -0.281 (inactive); in test [4], -0.322 (inactive); in [5], 1.3 (inactive).
